Records with an inconclusive call do not appear. Activity calls are given as the source filed them. Calls come from the whole dose curve; as a rule, active = well fitted curve in the direction sought with a large enough effect; inconclusive = small, poorly fitted or top-dose-only effect, or another doubt; inactive = no such curve, though single readings can be large or run the other way.

For the experiment, the target named is 4-diphosphocytidyl-2-C-methyl-D-erythritol kinase, chloroplastic (Arabidopsis thaliana) (UniProt O81014). Nature of the experiment: Confirmatory Assay for Inhibitors of Human Galactokinase (GALK): CDP-Me assay counterscreen. As to conditions: ATP depletion, Kinase-Glo luminescence. The source says:
NIH Molecular Libraries Probe Production Centers Network [MLPCN] NIH Chemical Genomics Center [NCGC] MLPCN Grant: R03 MH085689-01 Assay Submitter (PI): Kent Lai (University of Utah School of Medicine, 50 N Mario Capecchi Drive, Salt Lake City, UT 84132) NCGC Assay Overview The GHMP kinase family is a unique class of important enzymes that plays an essential role in many metabolic processes. It contains more than 170 protein members among which are the galactokinase (GALK) and the CMK enzymes. GALK plays a crucial role in galactose processing and is a potential therapeutic target for Classic Galactosemia (OMIM: 230400). CMK is involved for the non-mevalonate synthesis of isoprenoids precursors and natural products like sterols or ubiquinones which are important to many biological functions. […]
NCGC Assay Protocol Summary: Three uL/well of substrate solution (15 uM ATP, 30 uM CDP-ME, 20 mM HEPES pH8.0, 5 mM MgCl2, 40 mM KCl, 1 mM DTT, 0.01% BSA final concentration) was dispensed into 1536-well, assay plates (Greiner, solid white medium-binding plates) with Aurora Discovery BioRAPTR Flying Reagent Dispenser (FRD; Beckton-Dickenson). […] After 1 min, luminescence was detected with the ViewLux plate reader (Perkin Elmer, Waltham, MA) using a 1 sec exposure time and 2x binning settings.
Background: Counterscreens check selectivity or assay interference.

Sequence of 4-diphosphocytidyl-2-C-methyl-D-erythritol kinase, chloroplastic (Arabidopsis thaliana) (O81014 whole entry, looked up): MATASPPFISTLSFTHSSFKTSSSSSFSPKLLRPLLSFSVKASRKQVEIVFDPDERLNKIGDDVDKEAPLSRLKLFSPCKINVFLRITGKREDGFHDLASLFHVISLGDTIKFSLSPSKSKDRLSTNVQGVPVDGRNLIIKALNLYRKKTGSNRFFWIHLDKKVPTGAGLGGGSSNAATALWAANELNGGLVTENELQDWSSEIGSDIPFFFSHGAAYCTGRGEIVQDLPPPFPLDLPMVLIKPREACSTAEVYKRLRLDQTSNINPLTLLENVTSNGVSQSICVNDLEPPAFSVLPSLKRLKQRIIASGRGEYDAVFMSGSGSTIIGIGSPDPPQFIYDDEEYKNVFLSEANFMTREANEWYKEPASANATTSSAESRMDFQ

Turning to `Cc1cc2c(C(C)C)c(O)c(O)c(C=O)c2c(O)c1-c1c(C)cc2c(C(C)C)c(O)c(O)c(C=O)c2c1O`, the Potency is 47.3 µM (active).

Values taken from PubChem BioAssay AID2017 (National Center for Advancing Translational Sciences (NCATS), 2009).
